Experiment [1] in a line: HepG2 liver cancer cell viability effects, profiling panel, resazurin fluorescence, 24 h, PK04 Diversity Set (AID 1172). Particulars: higher = more signal.
A short description of experiment [2]: basal S. cerevisiae growth modulation, no modifier, primary screen, OD600, strain BY4716, 24 h, basal condition (AID 1173). Particulars: OD600, 24 h, higher = more signal, called active from +8 up or from −8 down.
Experiment [3] in a line: MM1S myeloma cell viability, profiling panel, resazurin fluorescence, basal, 24 h, PK04 Diversity Set (AID 1174). Particulars: higher = more signal, called active from +8 up or from −8 down.
Experiment [4] addresses Dihydroorotate dehydrogenase (quinone), mitochondrial (Plasmodium falciparum (isolate 3D7)) (UniProt Q08210). Briefly: PfDHODH enzyme inhibitors, primary screen, biochemical, C-terminal His tag, absorbance 600 nm (AID 1175).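 Note: recombinant parasite enzyme with a five histidine tag at its C terminus.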 Particulars: DCIP absorbance 600 nm, higher = more signal, called active from +8 up or from −8 down.
The nature of experiment [5]: P. aeruginosa biofilm formation inhibitors, primary screen, strain PAO1, LB-PBS medium, absorbance 600 nm (AID 1176). Conditions: P. aeruginosa PAO1 growth/biofilm, A600, 12 h; higher = more signal.
The nature of experiment [6]: S. cerevisiae RM11-1a growth modifiers, primary screen, strain RM11-1a, OD600, basal, 24 h (AID 1177).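 Note: cultures grown under basal conditions with no added stressor.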 Particulars: OD600, 24 h, higher = more signal, called active from +8 up or from −8 down.
The nature of experiment [7]: E. coli acrAB mutant growth effects, primary screen, E. coli filamentation inducers, strain DRC39, OD650, 24 h (AID 1178).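 Note: growth measured as culture turbidity by optical density at 650 nm.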 Particulars: higher = more signal, called active from +8 up or from −8 down.
Experiment [8] in a line: E. coli acrAB mutant growth effects, primary screen, E. coli filamentation inducers, strain DRC39, OD650, 48 h (AID 1179).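 Note: screen aims at cell division blockers that make cells filament.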 Conditions: E. coli DRC39 delta-acrAB growth, higher = more signal, called active from +8 up or from −8 down.
Experiment [9] is described as follows: RPMI8226 myeloma cell viability, profiling panel, resazurin fluorescence, basal, 24 h, PK04 Diversity Set (AID 1180).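 Note: RPMI8826 multiple myeloma cell line at 5000 cells per well.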 Conditions: higher = more signal.
Experiment [10] deals with E3 ubiquitin-protein ligase XIAP (Homo sapiens) (UniProt P98170). Briefly: XIAP binders, primary screen, biophysical, small-molecule microarray, fluorescence 635 nm (AID 1181).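 Note: score merges 667 nm emission and signal to noise over triplicate slides.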 Conditions: small-molecule microarray binding, higher = more signal.
E3 ubiquitin-protein ligase XIAP (Homo sapiens), sequence (P98170 whole entry, looked up): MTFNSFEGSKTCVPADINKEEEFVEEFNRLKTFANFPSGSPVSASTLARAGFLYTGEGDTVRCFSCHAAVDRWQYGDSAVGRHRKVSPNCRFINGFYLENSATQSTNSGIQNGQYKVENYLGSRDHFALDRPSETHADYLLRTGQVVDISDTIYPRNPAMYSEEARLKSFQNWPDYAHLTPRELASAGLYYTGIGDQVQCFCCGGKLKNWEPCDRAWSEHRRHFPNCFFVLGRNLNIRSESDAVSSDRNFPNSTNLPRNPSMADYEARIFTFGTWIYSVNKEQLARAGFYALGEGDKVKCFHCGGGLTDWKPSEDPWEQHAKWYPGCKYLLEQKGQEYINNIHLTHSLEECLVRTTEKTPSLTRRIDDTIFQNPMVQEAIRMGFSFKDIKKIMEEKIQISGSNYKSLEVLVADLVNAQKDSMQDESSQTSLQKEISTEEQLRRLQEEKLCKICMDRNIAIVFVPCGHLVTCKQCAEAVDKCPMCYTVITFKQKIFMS
Experiment [11] has as its system XIP peptide (Xip251-270) binding. The experiment can be described thus: small-molecule binders of XIP peptide, primary screen, biochemical, small-molecule microarray, fluorescence 635/667 nm, 0.1 µg/mL protein (AID 1182). Particulars: fluorescent protein binding, 635 nm, higher = more signal, called active from +8 up or from −8 down.
For the next experiment, the system named is XIP peptide (Xip251-270). Briefly: small-molecule binders of XIP peptide, primary screen, biochemical, small-molecule microarray, fluorescence 635/667 nm, 0.5 µg/mL protein (AID 1183). Conditions: small-molecule microarray binding, fluorescence 635 nm; higher = more signal.
Experiment [12] is described as follows: Plasmodium falciparum growth inhibition, primary screen, strain 3D7, DAPI fluorescence, 100 nL (AID 1184).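 Note: parasites grown inside human red blood cells in medium with human serum.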 Particulars: P. falciparum 3D7 growth, 3 d, higher = more signal.
Experiment [13] has as its target Homeobox protein Hox-A13 (Mus musculus) (UniProt Q62424). Briefly: inhibitors of HoxA13-DNA binding, primary screen, biochemical, fluorescence polarization, labeled oligonucleotide (AID 1185). Particulars: 15 min, higher = more signal, called active from +8 up or from −8 down.
A short description of experiment [14]: inhibitors of hydroxyurea-induced Chk1 phosphorylation, primary screen, imaging, HeLa, phospho-Chk1 antibody, percent positive cells (AID 1186). Particulars: hydroxyurea-induced phospho-Chk1 immunofluorescence imaging, higher = more signal.
Experiment [15] is described as follows: inhibitors of hydroxyurea-induced Chk1 phosphorylation, primary screen, imaging, HeLa, phospho-Chk1 nuclear intensity (AID 1187). Conditions: hydroxyurea-induced phospho-Chk1 immunofluorescence imaging, higher = more signal.

The record followed here is PubChem BioAssay.

Activity calls are given as the source filed them. Unless noted, the rule behind the calls is not given here.

Dihydroorotate dehydrogenase (quinone), mitochondrial (Plasmodium falciparum (isolate 3D7)), sequence (Q08210 whole entry, looked up): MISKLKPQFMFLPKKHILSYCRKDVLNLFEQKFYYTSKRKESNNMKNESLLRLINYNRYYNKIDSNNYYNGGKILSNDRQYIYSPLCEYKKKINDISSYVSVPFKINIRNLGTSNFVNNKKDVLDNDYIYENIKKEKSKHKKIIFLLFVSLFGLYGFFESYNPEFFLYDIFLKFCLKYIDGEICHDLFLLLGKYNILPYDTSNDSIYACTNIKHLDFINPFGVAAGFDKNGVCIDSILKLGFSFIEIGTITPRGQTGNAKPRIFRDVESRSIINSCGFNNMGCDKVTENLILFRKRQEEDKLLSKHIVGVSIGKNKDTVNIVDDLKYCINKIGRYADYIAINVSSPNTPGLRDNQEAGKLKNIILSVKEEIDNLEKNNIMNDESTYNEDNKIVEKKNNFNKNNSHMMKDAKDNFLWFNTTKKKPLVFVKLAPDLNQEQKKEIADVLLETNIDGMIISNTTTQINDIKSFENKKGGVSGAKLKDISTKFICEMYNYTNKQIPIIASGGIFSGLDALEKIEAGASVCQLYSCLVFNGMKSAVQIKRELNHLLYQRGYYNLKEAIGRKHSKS
Homeobox protein Hox-A13 (Mus musculus), sequence (Q62424 whole entry, looked up): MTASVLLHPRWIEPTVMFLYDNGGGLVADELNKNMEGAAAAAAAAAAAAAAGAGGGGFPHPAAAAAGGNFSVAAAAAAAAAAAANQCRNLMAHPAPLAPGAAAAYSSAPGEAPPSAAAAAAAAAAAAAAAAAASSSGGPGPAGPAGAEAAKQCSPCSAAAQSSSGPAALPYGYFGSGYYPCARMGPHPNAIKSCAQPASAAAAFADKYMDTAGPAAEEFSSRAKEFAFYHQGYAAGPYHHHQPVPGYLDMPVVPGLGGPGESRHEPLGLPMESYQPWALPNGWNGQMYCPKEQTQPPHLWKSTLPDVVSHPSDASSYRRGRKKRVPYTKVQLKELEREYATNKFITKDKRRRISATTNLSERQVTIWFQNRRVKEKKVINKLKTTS

As to `CN1C(=O)C2C(C3CC3)C=C3CN(Cc4cccc(Cl)c4)[C@@H]([C@@H](O)Cc4ccccc4)C3C2C1=O` (some centres undefined), the z-score was 0.313 in experiment [1]; -1.83 (inactive) in experiment [2]; 0.076 (inactive) in experiment [3]; 0.601 (inactive) in [5]; 0.248 (inactive) in experiment [6]; 0.942 (inactive) in [7]. Further, the z-score was 0.588 (inactive) in experiment [8]; -0.0321 in experiment [9]; -0.185 in experiment [12]; -4.6 (inactive) in [13]; -1.34 (inactive) in experiment [14]; -2.37 (inactive) in experiment [15]. Moreover, the composite z-score was -0.0831 (inactive) in experiment [4], -0.0264 in experiment [10], 0.163 (inactive) in experiment [11] and 0.74 in the experiment with XIP peptide (Xip251-270).

For `COc1cc(C(O)C2C=CC3C(=O)N(c4ccccc4)C(=O)C3N2Nc2ccccc2F)cc(OC)c1OC` (centres undefined), the z-score is -0.514 in experiment [1]; 0.886 (inactive) in experiment [2]; -0.565 (inactive) in experiment [3]; 0.437 (inactive) in experiment [5]; 0.881 (inactive) in experiment [6]; -0.631 (inactive) in experiment [7]. The z-score in experiment [8] was -0.765 (inactive); in experiment [9] it was -0.17; in [12] it was -0.267; in experiment [13] it was -4.84 (inactive); in experiment [14] it was 0.409 (inactive); in [15] it was -0.477 (inactive). For the same compound, the composite z-score was 0.0998 (inactive) in experiment [4], 0.081 in [10], 0.283 (inactive) in [11] and 0.737 with XIP peptide (Xip251-270).

Take `C=C(C)[C@@H]1CC=C(C(O)C2C=CC3C(=O)N(c4ccccc4)C(=O)C3N2Nc2ccc([N+](=O)[O-])cc2)CC1` (some centres undefined): the z-score was -0.783 in experiment [1]; 0.139 (inactive) in experiment [2]; -0.66 (inactive) in [3]; 0.741 (inactive) in [5]; 0.526 (inactive) in experiment [6]; -1.17 (inactive) in experiment [7]. Moreover, the z-score in [8] is -1.37 (inactive); in experiment [9] it was -0.204; in experiment [12] it was -1.26; in experiment [13], -1.49 (inactive); in [14], 0.248 (inactive); in [15] it was 0.0235 (inactive). Further, the composite z-score in experiment [4] was 1 (inactive); in experiment [10], -0.0848; in [11], 0.26 (inactive); with XIP peptide (Xip251-270), -0.0122.

For `C=CCOC(=O)[C@H]1[C@@H]2C(=O)O[C@@H](c3ccccc3)[C@@H](c3ccccc3)N2[C@@H](c2ccc(OCCOC(=O)[C@@H]3C[C@@H]4C(=O)N[C@@H](CCCC[N+](C)(C)C)C(=O)N4[C@@H]3c3ccc(O)cc3)cc2)[C@]12C(=O)Nc1ccc(I)cc12`, the z-score in [1] is -0.0156; in experiment [2], 0.118 (inactive); in experiment [3], -1.17 (inactive); in experiment [5] it was 1.12 (inactive); in experiment [6] it was 2.46 (inactive); in experiment [7], -1.46 (inactive). For the same compound, the z-score was -1.11 (inactive) in [8]; -0.854 in experiment [9]; 0.0373 in [12]; 6.46 (inactive) in experiment [13]; -0.337 (inactive) in experiment [14]; -0.0674 (inactive) in [15]. The composite z-score in experiment [4] was -2.21 (inactive); in experiment [10] it was 0.261; in [11], 0.557 (inactive); with XIP peptide (Xip251-270) it was 0.765.

For `O=C(NCc1ccccc1)[C@@H]1c2ccccc2C(=O)N(Cc2cc(C(F)(F)F)cc(C(F)(F)F)c2)[C@H]1c1ccc(CO)cc1`, the z-score was -0.527 in [1]; -0.247 (inactive) in experiment [2]; 0.3 (inactive) in experiment [3]; 0.338 (inactive) in [5]; 1.06 (inactive) in experiment [6]; 0.324 (inactive) in [7]. Further, the z-score was 0.0181 (inactive) in experiment [8]; 1.03 in experiment [9]; -1.2 in [12]; -3.95 (inactive) in experiment [13]; -0.0537 (inactive) in [14]; -0.101 (inactive) in experiment [15]. Moreover, the composite z-score in [4] was 0.819 (inactive); in [10], -0.147; in experiment [11], 0.722 (inactive); in the experiment with XIP peptide (Xip251-270) it was 0.221.

`CCOC(=O)C[C@H]1[C@H](OC(=O)Cc2ccc3c(c2)OCO3)[C@@H](NC(=O)Cc2ccc(OC)cc2)c2cc(OCCCO)ccc2N1C(=O)Cc1ccc(OC)cc1`: the z-score in [1] was -0.354; in experiment [2] it was -0.605 (inactive); in [3], 0.594 (inactive); in experiment [5], 0.501 (inactive); in experiment [6], -1.62 (inactive); in [7], 1.44 (inactive). For the same compound, the z-score in experiment [8] was 1.94 (inactive); in experiment [9], 1.02; in experiment [12], -1.99; in experiment [13] it was -1.76 (inactive); in experiment [14], -1.33 (inactive); in experiment [15], -1.19 (inactive). Also, the composite z-score in experiment [4] was -1.72 (inactive); in [10], -0.207; in [11] it was -0.0299 (inactive); in the experiment with XIP peptide (Xip251-270), 0.678.

With `C[N+](C)(C)CCCCNC(=O)[C@H]1C[C@H]2C(=O)N[C@@H](Cc3ccccc3)C(=O)N2[C@H]1c1cccc(OCCO)c1`, the z-score in [1] was -3.26; in [2], 1.07 (inactive); in experiment [3], -0.476 (inactive); in experiment [5], 0.544 (inactive); in experiment [6] it was 0.103 (inactive); in experiment [7] it was 0.548 (inactive). For the same compound, the z-score in experiment [8] was 0.779 (inactive); in experiment [9] it was -0.863; in experiment [12] it was -0.352; in [13] it was -3.44 (inactive); in experiment [14], 0.88 (inactive); in experiment [15], 0.461 (inactive). The composite z-score in experiment [4] was -30.8 (active); in experiment [10] it was 0.459; in experiment [11], 0.875 (inactive); in the experiment on XIP peptide (Xip251-270) it was 0.696.

`Cc1ccccc1C(O)C1C=CC2C(=O)N(c3ccccc3)C(=O)C2N1Nc1ccccc1` (centres undefined): the z-score in [1] was -0.341; in experiment [2] it was -2.84 (inactive); in experiment [3], -0.516 (inactive); in experiment [5], 0.956 (inactive); in [6] it was 0.0725 (inactive); in [7] it was -0.36 (inactive). The z-score in experiment [8] is 0.372 (inactive); in experiment [9], -0.0175; in [12] it was -0.189; in experiment [13] it was -2.86 (inactive); in experiment [14] it was -1.2 (inactive); in [15], -1.11 (inactive). Further, the composite z-score in experiment [4] was 0.106 (inactive); in experiment [10], 0.265; in experiment [11], 0.766 (inactive); in the experiment with XIP peptide (Xip251-270), 0.889.

As for `COc1ccc([Si](C)(C)[C@H]2[C@H](CCO)O[C@@]3(C(=O)N(Cc4cccc(N(C=O)c5ccccc5)c4)c4ccccc43)[C@@H]2C)cc1`, the z-score in experiment [1] is -1.85; in [2], 1.27 (inactive); in experiment [3], -3.37 (inactive); in [5] it was 1.45 (inactive); in experiment [6] it was 4.32 (inactive); in experiment [7], 1.61 (inactive). Also, the z-score is 1.41 (inactive) in experiment [8]; -3.77 in experiment [9]; -2.57 in [12]; -0.557 (inactive) in [13]; -1.73 (inactive) in experiment [14]; -0.831 (inactive) in [15]. Further, the composite z-score in experiment [4] was 0.105 (inactive); in experiment [10], 0.203; in [11], 0.293 (inactive); with XIP peptide (Xip251-270), 0.665.
